Experimental data as given in PubChem BioAssay (NCATS).
Records with an inconclusive call do not appear. Activity calls are given as the source filed them. Unless noted, the call rests on the fitted dose curve.

Tests used:
[1] = qHTS for Inhibitors of the Functional Ribonucleoprotein Complex (vRNP) of Lassa (LASV) Arenavirus: Viability assay - alamar blue signal for LASV Primary Screen (AID 1347083; calls by dose curve; tested in HEK293 reporter line; further: nearly all actives have a fitted effect of over 80% in size)
[2] = qHTS for Inhibitors of the Functional Ribonucleoprotein Complex (vRNP) of Lymphocytic Choriomeningitis Arenaviruses (LCMV): Viability assay - alamar blue signal for LCMV Primary Screen (AID 1347085; calls by dose curve; tested in HEK293 reporter line; further: nearly all actives have a fitted effect of over 80% in size)
[3] = molecular target: Nucleoprotein (Lymphocytic choriomeningitis virus (strain Armstrong)) (UniProt P09992); experiment: qHTS for Inhibitors of the Functional Ribonucleoprotein Complex (vRNP) of Lymphocytic Choriomeningitis Arenaviruses (LCMV): LCMV Primary Screen - GLuc reporter signal (AID 1347086); further: nearly all actives have a fitted effect of over 70% in size

Measured: Potency
Potency means the concentration at half of the fitted maximal effect.

Nucleoprotein (Lymphocytic choriomeningitis virus (strain Armstrong)), sequence (P09992 whole entry, looked up): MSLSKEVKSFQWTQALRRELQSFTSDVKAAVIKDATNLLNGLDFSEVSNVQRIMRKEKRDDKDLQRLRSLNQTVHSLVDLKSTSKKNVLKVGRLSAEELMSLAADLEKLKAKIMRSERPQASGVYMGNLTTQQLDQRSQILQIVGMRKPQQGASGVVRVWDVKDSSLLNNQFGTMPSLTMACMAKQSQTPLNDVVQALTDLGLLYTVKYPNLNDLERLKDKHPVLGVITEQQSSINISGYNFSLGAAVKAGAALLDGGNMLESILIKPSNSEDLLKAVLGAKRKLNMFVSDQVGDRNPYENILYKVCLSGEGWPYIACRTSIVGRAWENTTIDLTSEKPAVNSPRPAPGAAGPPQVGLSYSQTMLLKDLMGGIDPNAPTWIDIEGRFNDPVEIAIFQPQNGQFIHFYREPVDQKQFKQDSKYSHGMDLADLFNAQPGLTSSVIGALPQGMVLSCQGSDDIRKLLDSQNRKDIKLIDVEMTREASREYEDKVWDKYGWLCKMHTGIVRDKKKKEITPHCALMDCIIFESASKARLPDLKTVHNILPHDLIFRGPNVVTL

CCCCN1CCC(CNC(=O)c2c3n(c4ccccc24)CCCO3)CC1
active: [1] 17.2 µM | [2] 7.69 µM | [3] 4.32 µM

COc1cccc2c1CCCC2CCCN1CCN(C2CCCCC2)CC1 (stereo not drawn)
inactive: all assays above

CCCOC(=O)c1ccc(O)cc1
inactive: all assays above

Cc1cc(SCc2sc(-c3ccc(C(F)(F)F)cc3)nc2C)ccc1OCC(=O)O
inactive: all assays above

C=C1C(=CC=C2CCCC3(C)[C@@H]([C@H](C)C=CC=CC(O)(CC)CC)CC[C@@H]23)C[C@@H](O)C[C@@H]1O (stereo partly drawn)
inactive: all assays above

OC[C@H]1O[C@@H](n2cnc3c2NC=NC[C@@H]3O)C[C@H]1O
inactive: all assays above
